Data on six compounds can be found in PubChem BioAssay (Tox21).

A number with no mark means an inactive call. Inconclusive results are not listed. Calls of active or inactive are those of the source. Unless noted, the call rests on the fitted dose curve.

Experiment [1] is described as follows: Nuclear factor erythroid 2-related factor 2/antioxidant responsive element (Nrf2/ARE) small molecule agonists: qHTS cell viability counter screen in human keratinocytes (AID 1919968; active means well fitted curve in the direction sought with a large enough effect in the repeat runs; an effect the other way counts as inactive or inconclusive; further: nearly all actives have a fitted effect of over 55% in size). A digest of the protocol: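 Stably transfected HaCaT (KeratinoSens), 1,500/well. Test agents in DMSO were applied for 23 h, 37 C/5% CO2. CellTiter-Fluor was incubated 1 h before the fluorescence read.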
(In general: In qHTS, concentration-response curves come from the screen itself.)

The nature of experiment [2]: Nuclear factor erythroid 2-related factor 2/antioxidant responsive element (Nrf2/ARE) small molecule agonists: luciferase reporter gene qHTS assay in human keratinocytes (AID 1919969; further: nearly all actives have a fitted effect of over 35% in size). (Reporter assays use an easily measured gene product as a stand-in for the process of interest.)
Experiment [3] addresses Gonadotropin-releasing hormone receptor (Homo sapiens) (UniProt P30968). In words: Human gonadotropin-releasing hormone receptor (GnRHR) small molecule agonists, calcium flux assay in GnRHR-HEK293 cells (AID 1920063). Further: nearly all actives have a fitted effect of over 35% in size. In short, it runs like this: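 Stable human GnRHR HEK293 line. 18 h plating, then calcium dye for 1 h at 37 C. Agonist-mode compound addition from DMSO stocks; fluorescence monitored 3 min.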
(A change in cytosolic calcium serves as a functional read-out for many receptors and channels.)

For experiment [4], the target named is KiSS-1 receptor (Homo sapiens) (UniProt Q969F8). As to the kind of experiment: Human kisspeptin (KISS1R) small molecule agonists, calcium flux assay in KISS1R-HEK293 cells (AID 1920064; active means well fitted curve in the direction sought with a large enough effect in the repeat runs; an effect the other way counts as inactive or inconclusive). A digest of the protocol:
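After overnight (18 h) culture at 37 C/5% CO2, human KISS1R-HEK293 cells received calcium dye for 1 h, then test compound; emission at 540 nm (excitation 480 nm) was tracked for 3 min.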

Experiment [5] in a line: G protein-coupled receptor (GPCR) small molecule agonists, calcium flux assay: HEK293 wild type cell line counter screen (AID 1920065). In short, it runs like this:
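Following 18 h incubation at 37 C/5% CO2, plates got calcium dye for 1 h; compounds, ATP or DMSO were then pinned in and fluorescence followed kinetically (480/540 nm).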

Experiment [6] in a line: p53 small molecule agonists, cell-based qHTS assay with human liver microsomes: qHTS cell viability counter screen (AID 1963579). Further: nearly all actives have a fitted effect of over 45% in size. In short, it runs like this:
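Luminescent CellTiter-Glo read-out, 30 min at room temperature, gauged cytotoxicity in p53RE-bla cells exposed 16 h at 37 C to DMSO-dissolved compounds with metabolic activation by human liver microsomes and NADPH, each 0.5 mg/mL final.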

Experiment [7] in a line: p53 small molecule agonists, cell-based qHTS assay with rat liver microsomes: qHTS cell viability counter screen (AID 1963580). Further: nearly all actives have a fitted effect of over 45% in size. In short, it runs like this:
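Cytotoxicity counter screen: intracellular ATP read by CellTiter-Glo luminescence in the p53 reporter wells. HCT-116 p53RE-bla cells were treated for 16 h at 37 C alongside rat liver microsomes and NADPH, each 0.5 mg/mL final.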

The nature of experiment [8]: p53 small molecule agonists, cell-based qHTS assay: qHTS cell viability counter screen (AID 1963581). Further: nearly all actives have a fitted effect of over 45% in size. In short, it runs like this: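 qHTS counter screen: 16 h compound exposure at 37 C of p53RE-bla HCT-116 cells (4,000 per well, seeded 5 h prior), cell viability by ATP luminescence.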
For experiment [9], the target named is 5-hydroxytryptamine receptor 2A (Homo sapiens) (UniProt P28223). As to the kind of experiment: 5-hydroxytryptamine receptor 2A (HTR2A) small molecule antagonists, cell-based qHTS assay (AID 1963586). Further: nearly all actives have a fitted effect of over 45% in size. Further: potency means the concentration at half of the fitted maximal effect. In short, it runs like this: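 CHO cells stably expressing human HTR2A were plated for 18 h at 37 C, then loaded with calcium dye for 1 h. Compounds were preincubated 5 min at room temperature before DOI (4 nM solution) was added. Kinetic fluorescence was read for 3 min.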

For experiment [10] the target is unchanged. As to the kind of experiment: 5-hydroxytryptamine receptor 2A (HTR2A) small molecule agonists, cell-based qHTS assay (AID 1963587). Further: nearly all actives have a fitted effect of over 30% in size. A digest of the protocol:
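Kinetic calcium-flux fluorescence (2 min, 1 sec intervals) after compound addition in agonist mode. HTR2A-CHO cells were cultured 18 h, then dye-loaded 1 h at 37 C.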

The target in experiment [11] is Muscarinic acetylcholine receptor M1 (Homo sapiens) (UniProt P11229). As to the kind of experiment: Cholinergic receptor muscarinic 1 (CHRM1) small molecule antagonists, cell-based qHTS assay (AID 1963588). Further: nearly all actives have a fitted effect of over 40% in size. Further: potency means the concentration at half of the fitted maximal effect. A digest of the protocol:
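Compounds were tested at 15 concentrations in three independent runs. Dye-loaded CHRM1-CHO cells were exposed 5 min at room temperature before stimulation by acetylcholine added at 50nM. Intracellular calcium was read kinetically on FDSS for 3 min.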

The target is the same in experiment [12]. In words: Cholinergic receptor muscarinic 1 (CHRM1) small molecule agonists, cell-based qHTS assay (AID 1963589). Further: nearly all actives have a fitted effect of over 35% in size. A digest of the protocol: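 Kinetic fluorescence (1 s intervals) of calcium-sensitive dye in human M1 CHO cells after compound addition; cells pre-incubated 18 h at 37 C/5% CO2 and dye-loaded 1 h.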
Experiment [13] in a line: cAMP Responsive Elements (CRE) small molecule agonists, cell-based qHTS assay (AID 1963590). A digest of the protocol:
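Test agents in DMSO were incubated 3 h at 37 C/5% CO2 with CRE-bla HEK 293T cells seeded 18 h earlier; LiveBLAzer B/G FRET substrate was added and read after 2 h at room temperature.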

The nature of experiment [14]: cAMP Responsive Elements (CRE) small molecule antagonists, cell-based qHTS assay (AID 1963591; active means well fitted inhibition curve with a large enough effect in the signal ratio in the repeat runs, not every such curve was filed as active; the % refers to the signal ratio). In short, it runs like this:
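Reporter line CRE-bla HEK 293T in dialyzed-FBS DMEM; cells preincubated 18 h, treated 3 h with compound plus NKH477 (0.25 uM final); LiveBLAzer FRET, 2 h RT.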

Experiment [15] has as its target Beta-2 adrenergic receptor (Homo sapiens) (UniProt P07550). In words: Adrenergic beta2 receptor (ADRB2) small molecule antagonists, cell-based qHTS assay (AID 1963592). Further: nearly all actives have a fitted effect of over 50% in size. Further: potency means the concentration at half of the fitted maximal effect. In short, it runs like this:
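Assay format: CHO-ADRB2 cells, 18-20hr seeding at 37C/5% CO2, then compound plus 1nM isoproterenol agonist mix for 0.5hr RT. Homogeneous time-resolved fluorescence cAMP detection after 1hr, expressed as 665/615 nm ratio.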

Experiment [16] concerns the target D(2) dopamine receptor (Homo sapiens) (UniProt P14416). As to the kind of experiment: Dopamine D2 receptor (DRD2) small molecule antagonists, cell-based qHTS assay (AID 1963595; active means well fitted inhibition curve with a large enough effect in the signal ratio in the repeat runs, with a control signal flat; the % refers to the signal ratio). In short, it runs like this: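 Readout: HTRF cAMP, cAMP-d2 competing with cellular cAMP for anti-cAMP cryptate, read after 1 h. Cells: DRD2-HEK293. Conditions: 0.1 mM Ro20-1724, 12 nM quinpirole, 200 nM NKH477, 30 min RT.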

For experiment [17] the target is unchanged. As to the kind of experiment: Dopamine D2 receptor (DRD2) small molecule agonists, cell-based qHTS assay (AID 1963594). Further: nearly all actives have a fitted effect of over 35% in size. In short, it runs like this:
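cAMP accumulation in DRD2-HEK293 cells measured by HTRF after 1 h detection; compounds added 10 min before NKH477 (200nM […]) forskolin-analogue stimulation, 30 min at room temperature, with Ro20-1724 present at 0.1 mM final.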

Experiment [18] concerns the target Beta-2 adrenergic receptor (Homo sapiens) (UniProt P07550). As to the kind of experiment: Adrenergic beta2 receptor (ADRB2) small molecule agonists, cell-based qHTS assay (AID 1963593).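 Further: CHO cells stably overexpressing human ADRB2.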 A digest of the protocol:
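CHO cells stably over-expressing ADRB2 were plated overnight at 37C, then dosed with compounds plus a stimulation mix containing 100uM IBMX and 25uM Ro-20-1724 for 0.5hr at room temperature. cAMP was measured by HTRF competition, 1hr.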

Sequence of Muscarinic acetylcholine receptor M1 (Homo sapiens) (P11229 whole entry, looked up): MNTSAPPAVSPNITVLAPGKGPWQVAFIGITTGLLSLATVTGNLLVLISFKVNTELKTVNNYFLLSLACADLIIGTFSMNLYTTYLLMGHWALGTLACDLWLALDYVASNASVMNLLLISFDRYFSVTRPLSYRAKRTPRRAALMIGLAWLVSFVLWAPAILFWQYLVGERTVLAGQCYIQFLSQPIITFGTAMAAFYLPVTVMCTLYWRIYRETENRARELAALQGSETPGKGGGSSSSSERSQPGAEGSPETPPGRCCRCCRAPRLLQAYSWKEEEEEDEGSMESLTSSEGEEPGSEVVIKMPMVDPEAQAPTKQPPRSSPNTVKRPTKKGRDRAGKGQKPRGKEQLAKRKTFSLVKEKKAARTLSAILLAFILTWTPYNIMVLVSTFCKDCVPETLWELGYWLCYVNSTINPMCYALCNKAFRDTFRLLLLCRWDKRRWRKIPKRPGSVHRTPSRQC
Sequence of 5-hydroxytryptamine receptor 2A (Homo sapiens) (P28223 whole entry, looked up): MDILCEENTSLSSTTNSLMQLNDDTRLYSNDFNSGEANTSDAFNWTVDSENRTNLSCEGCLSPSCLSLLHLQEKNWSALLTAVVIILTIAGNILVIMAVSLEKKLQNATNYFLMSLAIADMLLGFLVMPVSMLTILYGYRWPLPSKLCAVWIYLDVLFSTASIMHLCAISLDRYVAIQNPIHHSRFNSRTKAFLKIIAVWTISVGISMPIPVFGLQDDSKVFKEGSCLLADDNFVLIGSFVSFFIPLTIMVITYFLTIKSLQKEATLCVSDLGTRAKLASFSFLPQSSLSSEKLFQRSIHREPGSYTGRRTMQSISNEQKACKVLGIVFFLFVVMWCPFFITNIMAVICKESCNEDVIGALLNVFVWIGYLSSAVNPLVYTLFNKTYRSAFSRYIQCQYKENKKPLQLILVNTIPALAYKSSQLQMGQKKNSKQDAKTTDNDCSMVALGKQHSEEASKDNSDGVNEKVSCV
Sequence of Gonadotropin-releasing hormone receptor (Homo sapiens) (P30968 whole entry, looked up): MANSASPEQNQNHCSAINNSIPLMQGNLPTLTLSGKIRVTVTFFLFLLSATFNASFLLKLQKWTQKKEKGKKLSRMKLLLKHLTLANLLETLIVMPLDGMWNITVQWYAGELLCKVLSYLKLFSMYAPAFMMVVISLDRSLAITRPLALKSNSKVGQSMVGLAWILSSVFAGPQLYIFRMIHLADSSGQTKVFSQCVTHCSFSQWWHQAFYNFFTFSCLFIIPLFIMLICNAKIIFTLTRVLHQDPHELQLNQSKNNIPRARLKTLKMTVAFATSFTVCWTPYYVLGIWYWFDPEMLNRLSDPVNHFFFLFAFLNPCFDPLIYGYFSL
Sequence of KiSS-1 receptor (Homo sapiens) (Q969F8 whole entry, looked up): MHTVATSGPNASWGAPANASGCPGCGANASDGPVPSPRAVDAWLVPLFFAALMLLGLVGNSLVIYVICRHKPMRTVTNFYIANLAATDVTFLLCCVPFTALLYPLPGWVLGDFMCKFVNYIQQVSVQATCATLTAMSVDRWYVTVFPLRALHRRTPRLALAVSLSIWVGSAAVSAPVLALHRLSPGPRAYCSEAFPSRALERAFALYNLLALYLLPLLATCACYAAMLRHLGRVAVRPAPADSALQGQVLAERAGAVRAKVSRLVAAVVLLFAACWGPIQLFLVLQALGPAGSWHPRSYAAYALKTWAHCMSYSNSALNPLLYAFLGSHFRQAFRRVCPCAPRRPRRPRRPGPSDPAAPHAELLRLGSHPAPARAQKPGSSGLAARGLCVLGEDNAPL
Sequence of Beta-2 adrenergic receptor (Homo sapiens) (P07550 whole entry, looked up): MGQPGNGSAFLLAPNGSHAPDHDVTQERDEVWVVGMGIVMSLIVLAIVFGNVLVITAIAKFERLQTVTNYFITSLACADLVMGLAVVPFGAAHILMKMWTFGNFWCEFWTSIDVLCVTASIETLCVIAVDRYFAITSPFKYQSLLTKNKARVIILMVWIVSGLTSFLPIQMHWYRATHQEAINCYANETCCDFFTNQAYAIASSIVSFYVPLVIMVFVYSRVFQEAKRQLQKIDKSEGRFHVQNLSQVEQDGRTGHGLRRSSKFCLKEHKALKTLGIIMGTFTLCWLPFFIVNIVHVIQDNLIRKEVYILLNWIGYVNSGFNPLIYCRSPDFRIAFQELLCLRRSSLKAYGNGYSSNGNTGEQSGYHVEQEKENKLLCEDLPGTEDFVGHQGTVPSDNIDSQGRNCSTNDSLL
Sequence of D(2) dopamine receptor (Homo sapiens) (P14416 whole entry, looked up): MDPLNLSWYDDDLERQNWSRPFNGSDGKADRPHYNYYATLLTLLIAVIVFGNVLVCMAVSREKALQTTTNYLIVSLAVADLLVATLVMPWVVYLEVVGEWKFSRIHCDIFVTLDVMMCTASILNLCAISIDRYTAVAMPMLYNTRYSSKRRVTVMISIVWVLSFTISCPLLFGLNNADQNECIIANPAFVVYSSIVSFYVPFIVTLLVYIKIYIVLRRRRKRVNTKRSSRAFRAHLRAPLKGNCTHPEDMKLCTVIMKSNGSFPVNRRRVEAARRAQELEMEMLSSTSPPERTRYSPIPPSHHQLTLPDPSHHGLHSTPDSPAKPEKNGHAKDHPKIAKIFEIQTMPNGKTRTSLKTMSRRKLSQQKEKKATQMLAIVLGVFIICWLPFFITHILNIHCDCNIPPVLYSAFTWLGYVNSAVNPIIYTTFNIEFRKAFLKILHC

`CCC(C)(CCC(C)C)C(=O)[O-].CCC(C)(CCC(C)C)C(=O)[O-].[Zn+2]` (stereo unspecified): the Potency entry in experiment [1], in experiment [2], in experiment [3], in experiment [4], in experiment [5] and in [6] was “inactive” each time. Moreover, the Potency entry in [7], in [8], in experiment [9], in experiment [10], in experiment [11] and in experiment [12] was “inactive” each time. In addition, the Potency result in experiment [13], in [14], in experiment [15] and in [16] was “inactive” each time.
`O=C(O)/C=C(\CC(=O)O)C(=O)O`: the Potency entry in [1], in experiment [2], in experiment [3], in experiment [4], in experiment [5] and in [6] was “inactive” each time. The Potency result in [7], in [8], in experiment [9], in experiment [10], in experiment [11] and in [12] was “inactive” in each case. The Potency result in experiment [13], in experiment [14], in experiment [15], in [17] and in experiment [16] was “inactive” each time.
Regarding `CCCC(=O)OC/C=C(\C)CCC=C(C)C`, the Potency entry in experiment [1], in [2], in [3], in [4], in experiment [5] and in [6] was “inactive” throughout. In addition, the Potency entry in experiment [7], in experiment [8], in experiment [9], in experiment [10], in [11] and in experiment [12] was “inactive” each time. Also, the Potency entry in [13], in experiment [14], in experiment [15], in experiment [17] and in experiment [16] was “inactive” each time.
In the case of `CN(C)CCOc1ccccc1Cc1ccccc1`, the Potency entry in experiment [1], in experiment [2], in experiment [3], in experiment [4], in experiment [5] and in experiment [6] was “inactive” in each case. Further, the Potency result in [7], in experiment [8], in [10], in [12], in experiment [13] and in experiment [14] was “inactive” throughout. Besides, the Potency entry in [17] and in [16] was “inactive” throughout. Further, the results for the Potency in [9], in experiment [11] and in [15] were 0.326 µM (active), 1.45 µM (active) and 33.5 µM (active), respectively.
On to `COCCCOCCCOC`, for which the Potency entry in [1], in [2], in experiment [3], in experiment [4], in experiment [5] and in experiment [6] was “inactive” throughout. Also, the Potency entry in [7], in [8], in [9], in experiment [10], in experiment [11] and in experiment [12] was “inactive” in each case. For the same compound, the Potency result in experiment [13], in experiment [14], in experiment [15], in experiment [18] and in [16] was “inactive” in each case.
`CCCCCCCC/C=C\CCCCCCCCO`: the Potency entry in [1], in [2], in experiment [3], in experiment [4], in experiment [5] and in experiment [6] was “inactive” each time. Also, the Potency entry in [7], in experiment [8], in experiment [9], in [10], in experiment [11] and in experiment [12] was “inactive” in each case. The Potency result in experiment [13], in experiment [14], in [17] and in experiment [16] was “inactive” throughout. In addition, the Potency in experiment [15] was 54.4 µM (active).
